S2 tox: cell viability loss in ATXN counter-screen. S2 cells (HEK-293 line with an ATXN2-luciferase reporter) viability, CellTiter-Fluor protease fluorescence, 24 h. Potency, µM (highest dose often 56.7 µM), actives largely listed as cytotoxic. AID 651635. 400,000 compounds, 0.49% hits; also: nearly all actives have a fitted effect of over 40% in size
KB-3-1 tox: kills parental KB-3-1 adenocarcinoma cells; KB-3-1 viability, CellTiter-Glo ATP luminescence, 72 h; Potency, µM (highest dose often 46.1 µM), hits mostly cytotoxic; 400,000 compounds, 1.4% hits; AID 1347075; also: % is scaled to controls: 0 for no effect and ±100 for the full control effect; nearly all actives have a fitted effect of over 60% in size
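Viability of parental KB-3-1 cells, measured by CellTiter-Glo luminescence, followed a 72 h incubation at 37 °C with pinned compounds in phenol-red-free DMEM containing 10% FBS.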
HepG2 tox: HepG2 cytotoxicity, counter-screen for TGF-b inhibitors; HepG2 CAGA-GFP viability, ATP luminescence, 18 h; Potency, µM (series often up to 46.1 µM), inactives show at the highest dose activity change, negative = cytotoxicity, actives largely listed as cytotoxic; 410,000 compounds, 0.76% hits; AID 588856
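CellTiter-Glo luminescence gave cytotoxicity after 18 hours at 37 degrees C. The cells were HepG2 CAGA-GFP in 1% FBS DMEM, stimulated with 500 pg/mL TGF-beta after compound addition. %Activity was normalised to no-cell wells (complete cell-killing) and DMSO (no toxicity), and curves were fitted and classified.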
TGFb inhibitor: inhibitors of TGF-b signaling; HepG2 CAGA-GFP TGF-b/SMAD3 reporter, GFP fluorescence, 18 h; TGF-beta stimulated, 500 pg/mL final; Potency, µM (highest dose often 46.1 µM), inactives show top-dose activity, negative = inhibition, most hits filed as inhibitors; 410,000 compounds, 1.2% hits; AID 588855; also: % is scaled to controls: 0 for no effect and ±100 for the full control effect; nearly all actives have a fitted effect of over 65% in size
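Smad-responsive CAGA-GFP expression was quantified in HEPG2 cells exposed to compounds and 500 pg/mL final TGF-beta for 18 h at 37 degrees C; unstimulated wells defined full inhibition.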
ATXN2 expr inh: ATXN2 expression inhibition | HEK-293 ATXN2-luciferase reporter, luminescence, 24 h | Potency, µM (highest dose often 57 µM), inactives show top-dose activity change, negative = inhibition, actives largely listed as inhibitors | 360,000 compounds, 0.72% hits; also: % is scaled to controls: 0 for no effect and ±100 for the full control effect; nearly all actives have a fitted effect of over 55% in size
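ATXN2-luciferase reporter cells (luciferase flanked by upstream and downstream ATXN2 gene portions) were treated 24 h at 37 °C with compounds at up to 57 uM. SteadyGlo luminescence gave expression; GF-AFC fluorescence gave viability.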
KB-V1 cytotox: kills drug-selected multidrug resistant KB-V1 cells. KB-V1 MDR cells viability, CellTiter-Glo, 72 h. Potency, µM (titrated, usually from 46.1 µM), usual class: cytotoxic. 400,000 compounds, 3.4% hits; also: % is scaled to controls: 0 for no effect and ±100 for the full control effect; nearly all actives have a fitted effect of over 60% in size
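Cells of the MDR subline KB-V1 are plated, dosed with compound at multiple concentrations, and incubated 72 h at 37 degrees C; CellTiter-Glo is then added and luminescence read after 10 min.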
An asterisk follows results filed as active; i = inactive; ? = inconclusive; · = not tested or not shown; ! = repeats disagree. This is a sample that favours compounds with a hit; in the whole collection about 5.9% have one here. Calls follow the shape of the dose curve; as a rule, active = well fitted curve in the direction sought with a large enough effect; inconclusive = small, poorly fitted or top-dose-only effect, or another doubt; inactive = no such curve, though single readings can be large; an effect the other way counts as inactive or inconclusive. Potency is read from the fitted curve at half-maximal effect.

SMILES	S2 tox	KB-3-1 tox	HepG2 tox	TGFb inhibitor	ATXN2 expr inh	KB-V1 cytotox
Cc1cc(C)c(Cn2c(C3CC(=O)N(c4ccc(F)cc4)C3)nc3ccccc32)c(C)c1 (stereo not given)	i	i	-22.4%	?	-3.1%	?
COc1ccc(-c2csc(C(C)(O)c3ccccc3)n2)cc1OC (stereo not given)	i	?	-0.4%	2.1%	18.7%	23.1µM*
O=c1c2ccccc2nc(/C=C/c2ccc([N+](=O)[O-])cc2)n1CCCO	i	?	3.0%	-6.1%	2.0%	20.6µM*
COc1ccc(S(=O)(=O)N(Cc2cc3cc(C)ccc3[nH]c2=O)CC2CCCO2)cc1 (stereo not given)	?	i	-20.6%	-17.1%	4.9%	7.31µM*
Cc1cc2c(c(/C=C/C(=O)c3ccccc3)c1)OC1(C=C2)Oc2ccccc2C(=O)N1C (stereo not given)	?	16.4µM*	-2.4%	?	?	?
COc1cccc(C(=O)Nc2ccccc2C(=O)OCc2cc(=O)n3nc(C4CC4)sc3n2)c1	i	i	-1.5%	-0.4%	9.1%	i
O=C(c1[nH]ncc1-c1cccc(Br)c1)C1CO1 (stereo not given)	?	?	-12.9%	?	-35.9%	?
CC(CCc1ccccc1)NC(=O)c1ccc(F)cc1 (stereo not given)	i	i	-2.2%	2.2%	-1.6%	i
O=C1CCC[C@@H]2C[C@@]3(C[C@@H]4CCN1[C@H]24)Nc1cc(Cl)ccc1NC3=NC1CCCCC1	i	i	-0.3%	?	9.9%	i
NC(=S)NN=C1CCCCCCCC1	?	18.4µM*	-21.9%	?	-30.4%	i
CCOC(=O)c1c(NC(=O)c2c(-c3ccccc3)noc2C)sc(C)c1-c1ccccc1	i	2.06µM*	-12.7%	-6.5%	-33.5%	6.51µM*
CCOC(=O)c1c(S(=O)(=O)N2CCCC(C(=O)Nc3cc(C)ccc3OC)C2)c(C)n(C)c1C (stereo not given)	i	i	-20.0%	?	8.0%	i
O=S(=O)(c1cccc2ccccc12)N1CCCCC1	i	i	7.4%	10.5%	-6.1%	i
COc1cccc2sc(N(CCN(C)C)C(=O)/C=C/c3cccs3)nc12	?	i	-111.7%	?	·	i
Nc1c(I)cc(I)c(C(=O)N(CCC(=O)O)c2ccccc2)c1I	i	·	·	·	2.8%	·
COc1cc2c(NC3CCN(C)CC3)nc(N3CCCN(C)CC3)nc2cc1OCCCN1CCOCC1	·	?	-11.4%	10µM*	·	i
CCCCCCN1C[C@H](n2cc(C3CC3)nn2)[C@@H](O)C[C@@H]1c1ccc(C)cc1	·	i	15.8µM*	14.1µM*	?	i
COCCn1c(SCC(=O)NCCCN2CCCC2=O)nc2sc3c(c2c1=O)CCCC3	i	i	18.6%	2.7%	-1.9%	20.6µM*
CC(C)(C)OC(=O)NS(=O)(=O)NCc1ccco1	·	·	6.5%	-26.1%	·	·
COc1ccc(CNCCC(c2ccccc2)c2ccc(OC(C)C)cc2)cc1OC (stereo not given)	i	?	-103.8%	?	-23.9%	?
COC(=O)[C@@]1(Cc2ccccc2)[C@H]2C(=O)N(Cc3ccccc3)C(=O)[C@H]2[C@H]2CN=C(SCc3ccccc3)N21	i	i	-30.1%	?	-3.9%	i
COc1ccc(-c2ccc3ncnc(NCc4nc(C)cs4)c3c2)cc1OC	·	i	·	·	·	?
CCc1ccc(CNC(=O)c2ccc(Cn3c(=O)c4cccn4c4cccnc43)cc2)cc1	i	i	-1.3%	-8.7%	-1.7%	i
COc1ccccc1Cc1c(C2CCCCC2)nc2ccc(C)cn12	·	i	-51.4%	15.8µM*	?	i
O=C(CN1C(=O)/C(=C\c2cccc(F)c2)Oc2ccccc21)N1CCN(c2ccccn2)CC1	i	?	6.7%	-3.6%	-8.0%	i
CC(C)(C)c1cc(C(C)(C)C)c(NC(=O)c2c[nH]c3ccccc3c2=O)cc1O	·	·	·	·	8.0%	·
COc1ccc(/C=N/Nc2nnc(-c3ccccc3)c(=O)[nH]2)cc1	i	5.17µM*	-7.8%	-24.3%	1.7%	13µM*

Compound activity deposited in PubChem by National Center for Advancing Translational Sciences (NCATS).
